Compounds without any hit were thinned out: in the full panel of roughly 83,000, 20% have a hit.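 Cell lines were cultured in 96-well plates, exposed to a single compound concentration, and assessed for percent growth 48 hours later.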 Activity calls are given as the source filed them. Rule for the calls: active = growth percent below 10; inactive = the rest.
Experiments:
Test in all cases: NCI-60 one-dose screen, 48 h (100 = growth as untreated, 0 = no growth, -100 = all killed)
Conditions in all cases: 10 µM unless noted
HCT-15 colon = system: HCT-15 colon
HT29 colon = system: HT29 colon
SNB-75 CNS = system: SNB-75 CNS
SNB-19 CNS = system: SNB-19 CNS
U251 CNS = system: U251 CNS
PC-3 prostate = system: PC-3 prostate
SK-MEL-5 melanoma = system: SK-MEL-5 melanoma
UACC-62 melanoma = system: UACC-62 melanoma
LOX IMVI melanoma = system: LOX IMVI melanoma
SK-MEL-28 melanoma = system: SK-MEL-28 melanoma
SK-MEL-2 melanoma = system: SK-MEL-2 melanoma
EKVX NSCLC = system: EKVX NSCLC
SN12C renal = system: SN12C renal
UO-31 renal = system: UO-31 renal
TK-10 renal = system: TK-10 renal
ACHN renal = system: ACHN renal
CAKI-1 renal = system: CAKI-1 renal
A498 renal = system: A498 renal
CCRF-CEM leukemia = system: CCRF-CEM leukemia
MOLT-4 leukemia = system: MOLT-4 leukemia

Measured: growth

COc1ccc(/C=C2\Oc3cc(OCCN4CCC(Cc5ccccc5)CC4)ccc3C2=O)cc1OC
active: LOX IMVI melanoma 7.25%
inactive: HCT-15 colon 33.5% | HT29 colon 21.7% | SNB-75 CNS 80.8% | SNB-19 CNS 92.6% | U251 CNS 70.9% | PC-3 prostate 78.1% | SK-MEL-5 melanoma 42.7% | UACC-62 melanoma 74.4% | SK-MEL-28 melanoma 81.5% | SK-MEL-2 melanoma 104% | EKVX NSCLC 70.4% | SN12C renal 65.6% | UO-31 renal 51.9% | TK-10 renal 95.3% | ACHN renal 96.8% | CAKI-1 renal 74.2% | A498 renal 69.7% | CCRF-CEM leukemia 55.9% | MOLT-4 leukemia 46.7%

COc1ccc(/C=C(\C#N)n2nnc3c(F)cccc32)cc1
active: SNB-75 CNS -58.8% | A498 renal -29.1%
inactive: HCT-15 colon 13.8% | HT29 colon 13.4% | SNB-19 CNS 30.7% | U251 CNS 23.7% | PC-3 prostate 29.8% | SK-MEL-5 melanoma 32.3% | UACC-62 melanoma 29.5% | LOX IMVI melanoma 19.8% | SK-MEL-28 melanoma 36.4% | SK-MEL-2 melanoma 24.1% | EKVX NSCLC 32.3% | SN12C renal 24.2% | UO-31 renal 39.4% | TK-10 renal 45.3% | ACHN renal 28.3% | CAKI-1 renal 24.8% | CCRF-CEM leukemia 18.9% | MOLT-4 leukemia 14.4%

CSc1ccc2c(c1)c(CCN)c(C)n2Cc1ccc(Cl)c(Cl)c1
active: HCT-15 colon -91.3% | HT29 colon -82.9% | SNB-75 CNS -84.3% | SNB-19 CNS -75% | U251 CNS -87.3% | PC-3 prostate -90% | SK-MEL-5 melanoma -95.1% | UACC-62 melanoma -89.6% | LOX IMVI melanoma -89.7% | SK-MEL-28 melanoma -65.6% | SK-MEL-2 melanoma -66.1% | EKVX NSCLC -86.7% | SN12C renal -80.2% | UO-31 renal -91% | TK-10 renal -80.4% | ACHN renal -85.5% | CAKI-1 renal -92.5% | A498 renal -91.8% | CCRF-CEM leukemia -56.2% | MOLT-4 leukemia -64.6%

CC1(C)C2CC1C1(/C=N/NC(N)=S)C(C2)C(C#N)(C#N)C1(C#N)C#N (stereo not given)
inactive: HCT-15 colon 27.5% | HT29 colon 60.6% | SNB-75 CNS 101% | SNB-19 CNS 94.8% | U251 CNS 82.1% | PC-3 prostate 70.7% | SK-MEL-5 melanoma 85.6% | UACC-62 melanoma 78.8% | LOX IMVI melanoma 50.1% | SK-MEL-28 melanoma 88.7% | SK-MEL-2 melanoma 90.3% | EKVX NSCLC 93.8% | SN12C renal 87.6% | UO-31 renal 51.4% | TK-10 renal 116% | ACHN renal 44.8% | CAKI-1 renal 104% | A498 renal 94.3% | CCRF-CEM leukemia 16% | MOLT-4 leukemia 11.3%

Cc1cccc(NC2=C(Cl)C(=O)c3nc(C)ccc3C2=O)c1
inactive: HT29 colon 115% | SNB-19 CNS 23.7% | U251 CNS 32.8% | PC-3 prostate 24.6% | EKVX NSCLC 75.7% | TK-10 renal 123% | A498 renal 42.1%
active: HCT-15 colon -54.8% | SNB-75 CNS -64.9% | SK-MEL-5 melanoma -93% | UACC-62 melanoma -67% | LOX IMVI melanoma -54.6% | SK-MEL-28 melanoma -54.5% | SK-MEL-2 melanoma -9.34% | SN12C renal -71.2% | UO-31 renal -93.3% | ACHN renal -98.3% | CAKI-1 renal -33.1% | CCRF-CEM leukemia 3.19% | MOLT-4 leukemia -22.1%

Oc1ccc(C#CCOc2ccccc2)cc1CNCCN(Cc1ccccn1)Cc1ccccn1
inactive: HT29 colon 25.5% | SNB-75 CNS 25.6% | SNB-19 CNS 20.7% | PC-3 prostate 27.7% | SK-MEL-28 melanoma 32.9% | SK-MEL-2 melanoma 61.2% | EKVX NSCLC 16% | SN12C renal 13.9% | TK-10 renal 26.2% | CAKI-1 renal 28.4%
active: HCT-15 colon 4.51% | U251 CNS 7.44% | SK-MEL-5 melanoma 1.89% | UACC-62 melanoma 9.83% | LOX IMVI melanoma 3.51% | UO-31 renal -2.48% | ACHN renal 9.66% | A498 renal -21.8% | CCRF-CEM leukemia 6.83% | MOLT-4 leukemia 1.72%

O=C(Nc1ccc(Cl)cc1F)c1ccccc1O
inactive: HCT-15 colon 42.7% | HT29 colon 96.4% | SNB-75 CNS 36.4% | SNB-19 CNS 45.8% | U251 CNS 34.6% | PC-3 prostate 59.6% | LOX IMVI melanoma 28.2% | SK-MEL-28 melanoma 29.9% | EKVX NSCLC 66.2% | SN12C renal 13.7% | TK-10 renal 56.6% | ACHN renal 34.2% | CAKI-1 renal 35.8% | CCRF-CEM leukemia 53.2% | MOLT-4 leukemia 29.7%
active: SK-MEL-5 melanoma -47.5% | UACC-62 melanoma 9.27% | SK-MEL-2 melanoma 2.56% | UO-31 renal 9.45% | A498 renal -21.8%

C=CCNc1ccc2c3c(cccc13)C(=O)N(N1C(=O)c3cccc4cccc(c34)C1=O)C2=O
inactive: HCT-15 colon 102% | HT29 colon 103% | SNB-75 CNS 90.4% | SNB-19 CNS 99.3% | U251 CNS 95.4% | PC-3 prostate 106% | SK-MEL-5 melanoma 102% | UACC-62 melanoma 95.7% | LOX IMVI melanoma 90.8% | SK-MEL-28 melanoma 108% | SK-MEL-2 melanoma 107% | EKVX NSCLC 92.8% | SN12C renal 101% | UO-31 renal 81.1% | TK-10 renal 105% | ACHN renal 103% | CAKI-1 renal 94.1% | A498 renal 119% | CCRF-CEM leukemia 109% | MOLT-4 leukemia 101%

O=C(Nc1ccc(-c2nc(-c3cccc(OCCN4CCOCC4)c3)c(-c3ccnc(Br)c3)[nH]2)cc1)c1ccccc1
inactive: PC-3 prostate 18.3% | SK-MEL-2 melanoma 25.3% | EKVX NSCLC 32.3% | SN12C renal 45.9% | TK-10 renal 48.6% | ACHN renal 28.3% | CCRF-CEM leukemia 15.1%
active: HCT-15 colon -7.78% | HT29 colon 1.79% | SNB-75 CNS -37.3% | SNB-19 CNS -0.968% | U251 CNS 8.84% | SK-MEL-5 melanoma -92.7% | UACC-62 melanoma -15.9% | LOX IMVI melanoma -58.8% | SK-MEL-28 melanoma -29.5% | UO-31 renal -51.9% | CAKI-1 renal -6.68% | A498 renal -70.5% | MOLT-4 leukemia 1.62%

COc1cccc(Cc2nn3cc(-c4ccccc4)nc3s2)c1
inactive: HCT-15 colon 76.9% | HT29 colon 54.6% | SNB-75 CNS 99.7% | SNB-19 CNS 102% | U251 CNS 99.1% | PC-3 prostate 96.5% | SK-MEL-5 melanoma 93.9% | UACC-62 melanoma 91.1% | LOX IMVI melanoma 51.5% | SK-MEL-28 melanoma 113% | SK-MEL-2 melanoma 95.2% | EKVX NSCLC 94.1% | SN12C renal 96.3% | UO-31 renal 74.6% | TK-10 renal 95.1% | ACHN renal 96% | CAKI-1 renal 90.8% | A498 renal 99.5% | CCRF-CEM leukemia 30.2% | MOLT-4 leukemia 30.1%

NCCNc1nc2ccccc2c2c(=O)c3cc(F)ccc3sc12
inactive: HCT-15 colon 51.2% | HT29 colon 14.4% | SNB-75 CNS 71.2% | SNB-19 CNS 78.1% | U251 CNS 64.7% | PC-3 prostate 80.2% | SK-MEL-5 melanoma 93.9% | UACC-62 melanoma 102% | LOX IMVI melanoma 24.2% | SK-MEL-28 melanoma 107% | SK-MEL-2 melanoma 112% | EKVX NSCLC 78.2% | SN12C renal 71.1% | UO-31 renal 47.3% | TK-10 renal 101% | ACHN renal 54.5% | CAKI-1 renal 45.1% | A498 renal 49.4% | CCRF-CEM leukemia 45.7% | MOLT-4 leukemia 46.6%

NC[C@@H]1O[C@H](O[C@@H]2[C@@H](CO)OC(O[C@@H]3[C@@H](O)[C@H](N)C[C@H](N)[C@H]3OC3O[C@H](CN)[C@@H](O)[C@H](O)[C@H]3N)[C@@H]2O)[C@H](N)[C@@H](O)[C@@H]1O (stereo not given in full)
inactive: HCT-15 colon 103% | HT29 colon 109% | SNB-75 CNS 106% | SNB-19 CNS 115% | U251 CNS 102% | PC-3 prostate 111% | SK-MEL-5 melanoma 106% | UACC-62 melanoma 118% | LOX IMVI melanoma 101% | SK-MEL-28 melanoma 111% | SK-MEL-2 melanoma 125% | EKVX NSCLC 98.4% | SN12C renal 117% | UO-31 renal 109% | TK-10 renal 120% | ACHN renal 105% | CAKI-1 renal 99.5% | A498 renal 108% | CCRF-CEM leukemia 97.5% | MOLT-4 leukemia 112%

Oc1ccc(CCl)c2cccnc12
inactive: HCT-15 colon 36.6% | HT29 colon 104% | SNB-75 CNS 64.7% | SNB-19 CNS 80.6% | U251 CNS 59.7% | PC-3 prostate 83.6% | SK-MEL-5 melanoma 89.9% | UACC-62 melanoma 100% | LOX IMVI melanoma 55% | SK-MEL-28 melanoma 82.9% | SK-MEL-2 melanoma 81.2% | EKVX NSCLC 51.6% | SN12C renal 77% | UO-31 renal 45.3% | TK-10 renal 104% | ACHN renal 64.1% | CAKI-1 renal 88.8% | A498 renal 101% | CCRF-CEM leukemia 31.8% | MOLT-4 leukemia 82.6%

CNCCCNc1nc2ccccc2c2c(=O)c3cc(F)ccc3sc12
active: HCT-15 colon 3.52% | HT29 colon -39.7% | U251 CNS 2.96% | UACC-62 melanoma -1.88% | LOX IMVI melanoma -96.2% | CAKI-1 renal -60.9% | CCRF-CEM leukemia -3.67% | MOLT-4 leukemia -27.9%
inactive: SNB-75 CNS 59.5% | SNB-19 CNS 65% | PC-3 prostate 39.6% | SK-MEL-5 melanoma 73.7% | SK-MEL-28 melanoma 50.1% | SK-MEL-2 melanoma 91% | EKVX NSCLC 64.7% | SN12C renal 58.7% | UO-31 renal 20.8% | TK-10 renal 43.3% | ACHN renal 10.9% | A498 renal 28%

Reference: PubChem BioAssay (NCI)
